# Laboratory results as given in ChEMBL document CHEMBL1201862, “PubChem BioAssay data set” (2004).
# “And” between values parts separate entries of the source, which are not always exact repeats. Equal values may be shown once. Screen size: about 400,000 compounds; about 2,100 (0.53%) were called active. Another 14% or so got no clear call; they are omitted. No rule for the calls is given here. Many of the other results were omitted from the sample, so actives are more common in it than they were.
# Target: Ataxin-2 (Homo sapiens) (UniProt Q99700)
# Assay: qHTS for Inhibitors of ATXN expression.
# Type: functional
# Ataxin-2 (Homo sapiens), sequence (Q99700 whole entry): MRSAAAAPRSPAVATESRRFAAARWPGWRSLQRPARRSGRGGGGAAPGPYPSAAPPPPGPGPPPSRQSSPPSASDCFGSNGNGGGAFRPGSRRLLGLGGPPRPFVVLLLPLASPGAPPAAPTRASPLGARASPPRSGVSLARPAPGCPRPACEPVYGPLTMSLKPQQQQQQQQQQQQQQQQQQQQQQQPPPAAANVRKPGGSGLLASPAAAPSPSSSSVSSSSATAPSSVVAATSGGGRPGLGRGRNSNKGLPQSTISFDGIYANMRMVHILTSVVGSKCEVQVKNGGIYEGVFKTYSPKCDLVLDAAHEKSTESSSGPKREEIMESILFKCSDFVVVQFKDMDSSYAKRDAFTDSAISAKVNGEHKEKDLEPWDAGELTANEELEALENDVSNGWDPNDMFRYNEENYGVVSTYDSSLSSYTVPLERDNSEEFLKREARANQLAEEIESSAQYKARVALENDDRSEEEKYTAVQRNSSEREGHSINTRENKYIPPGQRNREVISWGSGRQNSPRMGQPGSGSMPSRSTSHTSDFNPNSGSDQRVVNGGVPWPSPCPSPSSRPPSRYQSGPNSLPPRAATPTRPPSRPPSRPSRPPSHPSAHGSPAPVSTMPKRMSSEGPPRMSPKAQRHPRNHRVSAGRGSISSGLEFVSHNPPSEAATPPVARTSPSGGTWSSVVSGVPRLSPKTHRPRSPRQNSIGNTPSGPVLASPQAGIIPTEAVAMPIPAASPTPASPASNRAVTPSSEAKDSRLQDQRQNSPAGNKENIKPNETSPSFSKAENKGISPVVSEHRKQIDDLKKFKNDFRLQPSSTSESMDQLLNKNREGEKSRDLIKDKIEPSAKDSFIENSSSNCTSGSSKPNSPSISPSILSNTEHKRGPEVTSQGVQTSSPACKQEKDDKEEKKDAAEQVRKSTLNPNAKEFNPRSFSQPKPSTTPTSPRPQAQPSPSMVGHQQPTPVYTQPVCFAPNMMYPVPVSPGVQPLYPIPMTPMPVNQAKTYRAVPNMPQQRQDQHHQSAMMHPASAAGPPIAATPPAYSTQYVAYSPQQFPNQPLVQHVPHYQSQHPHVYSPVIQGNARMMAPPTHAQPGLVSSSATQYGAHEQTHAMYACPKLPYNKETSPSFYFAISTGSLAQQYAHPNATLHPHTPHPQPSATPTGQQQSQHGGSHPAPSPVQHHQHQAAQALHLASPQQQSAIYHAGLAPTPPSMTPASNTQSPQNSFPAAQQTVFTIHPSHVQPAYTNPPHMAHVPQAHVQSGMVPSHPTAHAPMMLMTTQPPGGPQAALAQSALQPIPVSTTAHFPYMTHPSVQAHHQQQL
row,Structure (SMILES),Potency
1,CCOC(=O)N1CCN(S(=O)(=O)N2CCCC(C(=O)NCCc3ccc(Cl)cc3)C2)CC1 (configuration not stated),inactive
2,CCc1ccc(C(c2ccccc2)c2c(C)[nH]c3ccccc23)s1 (configuration not stated),39.8 µM (active)
3,O=C(COc1coc(CN2CCc3ccccc32)cc1=O)N1CCCCC1,inactive
4,CCCn1c(=N)c(C(=O)NCc2cccnc2)cc2c(=O)n3ccccc3nc21,inactive
5,CC=Cc1cc2c(c(=O)o1)C(=O)C(O)C(C)O2 (configuration not stated),29.9 µM (active)
6,Cc1ccc(-c2noc(CN(C(=O)c3ccc4c(c3)OCO4)C(C)C)n2)cc1,inactive
7,COc1ccccc1-c1nnc(Sc2nc([N+](=O)[O-])nn2C)o1,11.2 µM (active)
8,COc1cc(/C=C2\CCc3c2nc2ccccc2c3C(=O)O)cc(OC)c1OC,inactive
9,COc1cccc(/C=C/c2nc(C#N)c(N(C)Cc3ccccc3)o2)c1,inactive
10,CC1(C)Cc2c(cnn2-c2ccccc2)C(NC(=O)CCN2CCCC2=O)C1 (configuration not stated),inactive
11,SC1=NCN(Cc2ccco2)CN1,inactive
12,Cc1ccc(C#N)c(SCC(=O)Nc2nccs2)n1,inactive
13,O=C(N/C(=C/c1ccccc1Cl)C(=O)N1CCCC1)c1ccccc1,inactive
14,CC(=O)c1ccc(/C=C/c2nc3ccccc3n2C)o1,inactive
15,CCc1ccc(CN2CCN(c3ncccn3)CC2)cc1,inactive
16,O=C(CCC(=O)N/N=C/c1cc(Cl)cc(Cl)c1O)NCc1ccccc1,inactive
17,COc1ccc(NC(=O)c2sc3nc(C)c(C(=O)Nc4ccc(C)cc4C)c(-c4ccccc4Cl)c3c2N)cc1,inactive
18,COc1ccc(S(=O)(=O)NCC2CCCN(C(=O)c3cccnc3)C2)cc1 (configuration not stated),inactive
19,CCOc1ccc(C2C(C(=O)Nc3ccccc3)=C(C)N=c3s/c(=C/c4cccc(OCC(=O)O)c4)c(=O)n32)cc1 (configuration not stated),inactive
20,CCS(=O)(=O)N1CCN(Cc2c[nH]c3ccccc23)CC1,inactive
21,O=C1c2c(O)ccc(O)c2C(=O)c2c(NCCNCCO)ccc(NCCNCCO)c21,2.99 µM (active) and 20 µM (active)
22,COc1cc(C2Nc3ccc4ccccc4c3C3=C2C(=O)CC(C)(C)C3)ccc1OCC(=O)O (configuration not stated),inactive
23,CC(=O)c1ccc(-c2ccc(C(=O)N(C)Cc3nc(O)c4ccccc4n3)o2)cc1,inactive
24,Nc1nc(N)c2cc(Sc3ccc(Cl)cc3)ccc2n1,35.5 µM (active)
25,N#C/C(=C\c1ccccc1C(=O)O)c1nc2ccccc2[nH]1,inactive
26,CCCCOc1ccc(C(=O)CCN2CCOCC2)cc1,23.8 µM (active)

row,Structure (SMILES),Potency
1,O=C(C1CCCO1)N1CCN(C(=O)C23CC4CC(CC(C4)C2)C3)CC1 (configuration not stated),inactive
2,Cc1cc(=O)oc2cc3c(cc12)OCCN3,inactive
3,CNc1ccc(Br)cc(C(=O)/C=C/c2cccc(OC)c2)c1=O,28.2 µM (active)
4,COc1ccc(CCNC(=O)CN(c2ccccc2)S(C)(=O)=O)cc1,inactive
5,CCCc1nnc(NC(=O)c2nc(S(=O)(=O)Cc3ccc(C)cc3)ncc2Cl)s1,39.8 µM (active)
6,Nc1[nH]c(C(=O)c2ccccc2)c(-c2ccccc2C(F)(F)F)c1C(=O)NCCc1c[nH]c2ccccc12,25.1 µM (active)
7,CCOC(=O)c1c2ccc(OCC(=O)NN)cc2n2ccccc12,inactive
8,CCN(CC)c1ccc2cc(S(=O)(=O)c3ccc(C)cc3)c(=O)oc2c1,inactive
9,COc1cccc2cc(C(=O)C3=C(O)C(=O)N(CCN4CCOCC4)C3c3ccc(Cl)cc3)oc12 (configuration not stated),inactive
10,COc1ccc(C2=Nc3nc(-c4ccccc4)cn3C(c3ccc(OC)cc3)C2)cc1 (configuration not stated),inactive
11,N#Cc1c(C(F)(F)F)cc(-c2cccs2)nc1N1CCCCC1,inactive
12,COc1cnc(-c2ccccc2)nc1Oc1ccc(Cl)cc1C,inactive
13,Cc1ccc2nc3c(cc(C(=O)NCc4ccccc4)c(=N)n3CCCn3ccnc3)c(=O)n2c1,inactive
14,CCCCn1c(N)c(N(CCOC)C(=O)CN2c3ccccc3CC2C)c(=O)[nH]c1=O (configuration not stated),inactive
15,COc1ccc(/C=C/C(=O)N(C)c2ccccc2C(=O)O)cc1,inactive
16,Cc1cccc(NC(=O)c2nc[nH]c2C(=O)N[C@@H](C)c2ccccc2)c1,28.2 µM (active)
17,CC(=O)Nc1ccc(N/C=C(\C=O)c2nc3ccccc3o2)cc1,inactive
18,CCn1c(=N)c(C(=O)NC2CCCCC2)cc2c(=O)n3cccc(C)c3nc21,inactive
19,COC(=O)c1c(C)nc(C)c(C(=O)OC)c1-c1ccc(OC)cc1,inactive
20,COc1ccc(S(=O)(=O)Nc2ccc(-n3cccc3)cc2)cc1,inactive
21,O=C(c1ccc(F)cc1)C1CCN(S(=O)(=O)c2ccccc2)CC1,inactive
22,CCOc1ccc(N2C(=O)c3[nH]nc(-c4cccs4)c3C2c2cccc(F)c2)cc1 (configuration not stated),39.8 µM (active)
23,CCn1c(COc2cccc(C)c2)nnc1SCC(=O)NC1CCCC1,inactive
24,Nc1cccc2c1C(=O)N(C(=O)c1cccc(S(=O)(=O)N3CCCC3)c1)C2=O,inactive
25,CC1=NN2C(=N)/C(=C\c3cc(C)n(-c4ccc(C)cc4)c3C)C(=O)N=C2S1,inactive
26,COc1ccc(-c2cc(=O)oc3c(C)c(O)c(CN(C)C)cc23)cc1,inactive

row,Structure (SMILES),Potency
1,CCCCCCCCN1C(=O)[C@H](CC(=O)NCC2CCCCC2)C[C@@]2(C(=O)OC)CCCCC=C12,25.1 µM (active)
2,N=c1c(C(=O)NCc2ccc(F)cc2)cc2c(=O)n3ccccc3nc2n1Cc1cccnc1,inactive
3,Cc1c(C=O)c(C=O)c(C)n1Cc1ccccc1,35.5 µM (active)
4,COc1cc2c(C#CCCCO)c(-c3ccc(C#N)cc3)oc(=O)c2cc1OC,inactive
5,N#C/C(=C(/O)COC(=O)c1ccccc1O)c1nc2ccccc2s1,inactive
6,CC(=O)C1=C(C)NC(SCC(=O)Nc2nc3ccccc3s2)=C(C#N)C1c1ccc(Cl)cc1 (configuration not stated),inactive
7,Cc1c(C)c(C)c(C(=O)C2CCN(c3ccc([N+](=O)[O-])cn3)CC2)c(C)c1C,inactive
8,O=C(Oc1cccc2ccccc12)C1CC1,inactive
9,O=C(CCl)N1CCCC1c1ccc2c(c1)OCCO2 (configuration not stated),35.5 µM (active)
10,c1cncc(Nc2c3ccccc3nc3ccccc23)c1,inactive
11,COC(=O)[C@@]1(Cc2ccc(F)cc2)[C@H]2c3cc(C(=O)N4CCCC4)n(Cc4ccccc4)c3C[C@H]2CN1C(=O)c1ccccc1,25.1 µM (active)
12,COc1ccc(C2=NN(c3ccccc3)C(c3cccs3)C2)cc1 (configuration not stated),inactive
13,N#Cc1cc2c(=O)n3ccccc3nc2n(-c2ccccc2Cl)c1=O,inactive
14,C=CC[C@H](CC(=O)N[C@H](CO)Cc1ccccc1)C(=O)N[C@@H](COC(=O)[C@@H](CC=C)CC(=O)OC(C)(C)C)Cc1c[nH]c2ccccc12,25.1 µM (active)
15,CCC(C)NCC(=O)Nc1ccc(-c2nc3cc(NC(=O)CNC(C)CC)ccc3o2)cc1 (configuration not stated),22.4 µM (active)
16,Nc1cccc2c1C(=O)N(c1ccccc1)C2=O,inactive
17,Cc1c(CC(=O)NCCC(C)C)c(=O)oc2cc3c(cc12)CCC(C)(C)O3,39.8 µM (active)
18,N#CC1=C(N)OC2=C(CC/C2=C\c2ccccc2)C1c1ccccc1 (configuration not stated),inactive
19,CCCCc1c(-c2cccc(Cl)c2)ncn1CCc1ccccc1OC,31.6 µM (active)
20,CC1C2=C(O)CC(C)(C)CC2=NC2=C1C(=O)CC(C)(C)C2 (configuration not stated),inactive
21,CCc1cc2c(COC(=O)c3cccc(S(C)(=O)=O)c3)cc(=O)oc2cc1O,inactive
22,Cn1c2ccccc2n2c(=O)cc(-c3ccccc3)c(C#N)c12,inactive
23,CCCCCCN1C[C@H](n2cc(COC(=O)c3ccccc3)nn2)[C@@H](O)C[C@@H]1c1ccc(Cl)cc1,31.6 µM (active)
24,C=CC[C@@H](CC(=O)N[C@@H](CO)Cc1ccccc1)C(=O)N[C@H](COC(=O)[C@H](CC=C)CC(=O)OC(C)(C)C)Cc1c[nH]c2ccccc12,28.2 µM (active)
25,CCCn1nc(NC(=O)COC)c2cc3cccc(C)c3nc21,inactive
26,N#CCCN(C(=O)CCl)c1cccc(Cl)c1,8.91 µM (active)

row,Structure (SMILES),Potency
1,COc1ccccc1-n1c(N)c(C(=O)NCC2CCCO2)c2nc3ccccc3nc21 (configuration not stated),inactive
2,O=C(c1ccc(S(=O)(=O)N2CCCCC2)cc1)N1CCc2ccccc2C1,inactive
3,Cc1ccc(OCCCN2CCC(C(O)(c3ccccc3)c3ccccc3)CC2)cc1,35.5 µM (active)
4,COCCCn1c(C(=O)N2CC(C)OC(C)C2)cc2c(=O)n3ccccc3nc21 (configuration not stated),inactive
5,CC1CCc2cc(F)ccc2N1C(=O)CCl (configuration not stated),29.9 µM (active)
6,Cc1ccc(C(=O)Nc2c(C)cc(-c3ccccc3)oc2=O)cc1,inactive
7,Cc1cc2oc3cc(NCCC4CCCN4C)ccc3c(=O)c2cc1C (configuration not stated),inactive
8,COc1ccc(C(C)=O)cc1CSc1nc2ccccc2c(=O)n1-c1ccccc1,35.5 µM (active)
9,CCOc1ccc(C(=O)NCC(c2ccc(Cl)cc2)N2CCCCC2)cc1 (configuration not stated),14.1 µM (active)
10,CCOC(=O)C1=Nc2ccccc2C1=[N+]=[N-],39.8 µM (active)
11,CCOc1ccc(NC(=O)C2CCCN(c3nn4c(=O)cc(C)nc4s3)C2)cc1 (configuration not stated),inactive
12,CN(Cc1nc(-c2cnccn2)no1)C1CC(C)(C)NC(C)(C)C1,inactive
13,COc1ccc(CN(C(=O)COc2ccc(C)c(C)c2)C2CCS(=O)(=O)C2)cc1OC (configuration not stated),inactive
14,Cc1ccc2nc3c(cc(C(=O)NC4CCCC4)c(=N)n3C(C)C)c(=O)n2c1,inactive
15,O=C1CCN2C=Nc3cccc4ccc1c2c34,inactive
16,Cc1sc(-c2ccccn2)nc1OC(=O)c1ccc(F)cc1F,inactive
17,COc1ccc(NC(=O)CSc2nc3ccc(Nc4nc(N5CCOCC5)nc(N5CCOCC5)n4)cc3s2)cc1,15.8 µM (active)
18,Cc1noc(C)c1S(=O)(=O)Nc1ccc2c(c1)C(=O)N([C@@H](C)CO)C[C@H](C)[C@@H](CN(C)Cc1ccc(C(F)(F)F)cc1)OCCCC[C@H](C)O2,20 µM (active)
19,CCOC(=O)Cn1cc(/C=C/[N+](=O)[O-])c2ccccc21,39.8 µM (active)
20,O=C(CC1C(=O)NCCN1C(=O)Nc1ccc(F)cc1)Nc1ccc(F)cc1 (configuration not stated),inactive
21,CCCCN1CCc2c(c3ccccc3n2Cc2ccccc2)C1,28.2 µM (active)
22,COc1ccc(C(=O)Nc2ccc(S(=O)(=O)Nc3onc(C)c3C)cc2)c(OC)c1,inactive
23,COC(=O)C1=C(C)N(Cc2ccccc2)C(NCc2ccccc2)=N[C@H]1c1cccc(C(F)(F)F)c1,35.5 µM (active)
24,Cc1[nH]c2ccccc2c1SCC(=O)N1CCCCC1,inactive
